{"source": "PubChem BioAssay", "note": "Calls of active or inactive are those of the source. The rule behind the calls is not given here.", "data": [{"molecular_target": "Pantothenate synthetase (Mycobacterium tuberculosis (strain ATCC 25618 / H37Rv)) (UniProt P9WIL5)", "sequence (P9WIL5 whole entry, looked up)": "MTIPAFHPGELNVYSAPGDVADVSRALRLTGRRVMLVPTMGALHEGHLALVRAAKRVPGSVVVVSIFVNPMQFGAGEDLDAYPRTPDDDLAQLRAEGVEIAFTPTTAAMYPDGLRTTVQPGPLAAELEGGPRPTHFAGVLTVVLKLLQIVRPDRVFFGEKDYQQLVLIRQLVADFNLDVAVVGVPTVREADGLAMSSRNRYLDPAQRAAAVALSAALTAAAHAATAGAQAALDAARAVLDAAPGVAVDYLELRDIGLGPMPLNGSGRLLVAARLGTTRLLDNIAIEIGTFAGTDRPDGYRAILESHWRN", "assay": "Recombinant Mtb pantothenate synthetase (PanC) inhibitors, coupled enzyme, confirmatory (AID 375);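 note: 0% = full reaction with vehicle and 100% = no enzyme background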", "details": "coupled enzyme assay; at 10 µM, hits give high values", "values": [{"smiles": "Cc1onc(-c2ccccc2)c1C(=O)N1CCOCC1", "inhibition": "9% (inactive)"}, {"smiles": "OC(CN1CCCCC1)Cn1c(C(F)(F)F)nc2ccccc21", "note": "(stereo not given)", "inhibition": "9% (inactive)"}, {"smiles": "CN1CCN(C(=O)CN(Cc2ccc(Cl)cc2)S(C)(=O)=O)CC1", "inhibition": "4% (inactive)"}, {"smiles": "COc1cccc(NC(=O)c2nc3nc(C)cc(C(F)F)n3n2)c1", "inhibition": "0% (inactive)"}, {"smiles": "COC1CCCCC1NS(=O)(=O)c1ccccc1", "note": "(stereo not given)", "inhibition": "0% (inactive)"}, {"smiles": "Cn1cc(CN2CCc3ccccc3C2)c2ccccc21", "inhibition": "9% (inactive)"}, {"smiles": "Fc1ccc(-c2cnc[nH]2)cc1", "inhibition": "0% (inactive)"}, {"smiles": "CC[N+](C)(CC)CCOC(=O)C(O)(c1ccccc1)C1CCCCC1", "note": "(stereo not given)", "inhibition": "0% (inactive)"}, {"smiles": "CCOC(=O)c1ccc(-c2c(C(=O)OCC)oc3cc(O)c(CC)cc3c2=O)o1", "inhibition": "3% (inactive)"}, {"smiles": "COc1cccc(C2=NOC(C(=O)Nc3cc(C)nn3-c3ccccc3)C2)c1OC", "note": "(stereo not given)", "inhibition": "0% (inactive)"}, {"smiles": "O=S(=O)(Cc1ccc(Cl)cc1)Nc1ccc2c(c1)OCO2", "inhibition": "7% (inactive)"}, {"smiles": "O=C1c2ccccc2C(O)(Cc2ccccc2)N1Cc1ccco1", "note": "(stereo not given)", "inhibition": "2% (inactive)"}, {"smiles": "CC(=O)c1ccccc1Oc1nc(CN2CCOCC2)nc2scc(-c3cccs3)c12", "inhibition": "3% (inactive)"}, {"smiles": "O=C1CCCc2nc(N3CCCCC3)sc21", "inhibition": "5% (inactive)"}, {"smiles": "CCC(=O)n1nc(-c2ccco2)nc1N", "inhibition": "0% (inactive)"}, {"smiles": "O=C(c1noc2c1CCc1ccccc1-2)N1CCOCC1", "inhibition": "0% (inactive)"}, {"smiles": "COCCCN1C(=O)C(O)=C(C(C)=O)C1c1ccccn1", "note": "(stereo not given)", "inhibition": "3% (inactive)"}, {"smiles": "COc1ccc(OC)c(S(=O)(=O)NCCO)c1", "inhibition": "1% (inactive)"}, {"smiles": "Cc1cc(NS(=O)(=O)c2ccccc2)no1", "inhibition": "1% (inactive)"}, {"smiles": "CCCc1cc(C(=O)Nc2ccccc2SC)no1", "inhibition": "0% (inactive)"}, {"smiles": "O=C(CCn1c(=O)sc2ccccc21)NCc1ccc2c(c1)OCO2", "inhibition": "0% (inactive)"}, {"smiles": "Cc1nc2cc(Cl)ccc2n1CCO", "inhibition": "2% (inactive)"}, {"smiles": "O=C(CCC(=O)N1CCN(S(=O)(=O)c2ccccc2)CC1)c1cccs1", "inhibition": "9% (inactive)"}, {"smiles": "CC1CCN(c2nc3c(c(=O)n(C)c(=O)n3C)n2Cc2ccccc2)CC1", "inhibition": "0% (inactive)"}, {"smiles": "COc1ccccc1CNC(=O)CCn1c(=O)[nH]c2ccsc2c1=O", "inhibition": "2% (inactive)"}, {"smiles": "CCOC(=O)CSc1nc2ccccc2c(=O)n1CCN1CCOCC1", "inhibition": "0% (inactive)"}, {"smiles": "COc1cccc(CNC(=O)CCn2c(=O)oc3ccccc32)c1", "inhibition": "0% (inactive)"}, {"smiles": "Cc1ccccc1Cn1nc(C)c(NC(=O)c2noc3c2CCCC3)c1C", "inhibition": "5% (inactive)"}, {"smiles": "C/C=C/Cn1c(Br)nc2c1c(=O)[nH]c(=O)n2C", "inhibition": "0% (inactive)"}, {"smiles": "O=C1CCCC2=C1C(c1ccc(Br)cc1)c1c([nH]c(=S)[nH]c1=O)N2", "note": "(stereo not given)", "inhibition": "0% (inactive)"}, {"smiles": "COc1ccc2cc(C(c3nnnn3C(C)(C)C)N3CCc4ccccc4C3)c(=O)[nH]c2c1", "note": "(stereo not given)", "inhibition": "11% (inactive)"}, {"smiles": "Cc1cc(=O)oc2c1c(C)nn2-c1ccc(C(=O)OC(C)C)cc1", "inhibition": "0% (inactive)"}, {"smiles": "O=C1CC(c2ccco2)CC(O)=C1C=NCC1NCCc2ccccc21", "note": "(stereo not given)", "inhibition": "0% (inactive)"}, {"smiles": "Cc1ccc(C)c(C(=O)NC2CC(C)(C)NC(C)(C)C2)c1", "inhibition": "0% (inactive)"}, {"smiles": "O=C(O)C1CC=CCC1C(=O)Nc1ccc(S(=O)(=O)N2CCCc3ccccc32)cc1", "note": "(stereo not given)", "inhibition": "0% (inactive)"}, {"smiles": "O=C(CCSc1nc(-c2ccco2)cc(C(F)(F)F)n1)NCCc1ccccc1", "inhibition": "1% (inactive)"}, {"smiles": "COc1ccc(Cl)c(NCCC(=O)O)c1", "inhibition": "0% (inactive)"}, {"smiles": "Cc1cc(-c2nc3ncccc3o2)ccc1N", "inhibition": "0% (inactive)"}, {"smiles": "COC(=O)Cn1c2c(c3cc(C)ccc31)CCCC2", "inhibition": "1% (inactive)"}, {"smiles": "CN1CCN(C(=O)C2CCN(S(=O)(=O)c3ccc4c(c3)oc(=O)n4C)CC2)CC1", "inhibition": "0% (inactive)"}]}]}
